High-throughput results: PubChem BioAssay, The Scripps Research Institute Molecular Screening Center
This is one part of a sample in which hits are shown more often than they occur.
TbREL1 primary = TbREL1 inhibition, primary screen; P86926; TbREL1 RNA ligation, FRET fluorescence; inhibition, % at 9.66 µM; actives 0.49% (n = 89,000); AID 1117264;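 active means inhibition above the mean inhibition across all screened compounds plus 3 SD, cut at about 11% in these data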;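 further: 0% = plate median of test wells and 100% = NSC42067 control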
Target sequence (P86926 whole entry, looked up): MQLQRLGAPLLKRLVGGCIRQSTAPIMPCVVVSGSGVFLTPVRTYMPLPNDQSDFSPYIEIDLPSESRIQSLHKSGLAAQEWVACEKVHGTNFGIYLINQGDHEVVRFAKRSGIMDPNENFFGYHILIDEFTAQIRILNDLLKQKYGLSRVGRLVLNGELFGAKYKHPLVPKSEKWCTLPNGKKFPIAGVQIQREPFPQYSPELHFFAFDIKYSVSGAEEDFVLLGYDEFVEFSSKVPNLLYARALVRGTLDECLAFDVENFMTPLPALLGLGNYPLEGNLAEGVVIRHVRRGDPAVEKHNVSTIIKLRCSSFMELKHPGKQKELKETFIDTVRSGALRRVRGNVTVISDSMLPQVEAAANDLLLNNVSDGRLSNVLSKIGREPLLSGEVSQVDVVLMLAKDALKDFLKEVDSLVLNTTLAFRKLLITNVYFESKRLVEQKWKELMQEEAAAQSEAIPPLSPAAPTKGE
TbREL1 conf = TbREL1 inhibition, confirmation; shares compounds with TbREL1 primary; TbREL1 RNA ligation, FRET fluorescence; inhibition, % at 9.66 µM; actives 37% (n = 390);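 active means mean inhibition across replicates above a set limit taken from the earlier primary screen, cut at about 11% in these data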;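 further: 0% = REL1 with substrate and DMSO and 100% = REL1 plus control inhibitor NSC42067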
* = called active by the depositor.

SMILES	TbREL1 primary	others
CCN1C(=NCc2cccc(Cl)c2)N[C@@H](c2cccc(F)c2)C(C(=O)OC)=C1C	7
CCCC(NCC(O)COc1ccc(-c2ccccc2)cc1)c1ccccc1 (centres undefined)	1
COC(=O)C1=C(C)N(Cc2ccc(Br)cc2)C(=S)NC1c1ccc(F)cc1 (centres undefined)	2
CN(CCC#N)C(=O)COC(=O)c1ccc2[nH]c3c(c2c1)CCCC3	1
O=C(Cn1c(=O)c2cccn2c2cccnc21)NCCCN1CCN(c2ccc(Cl)cc2)CC1	-7
O=S1(=O)c2ccc(N3CC[C@@H](O)C3)cc2O[C@@H]2CCN1C2	3
Cc1cccc(Cn2cc(COC(=O)Nc3ccc(F)cc3)nn2)c1	15*	TbREL1 conf=0
COc1ccc([C@H]2OC(=O)C[C@@H]2C(=O)N2CCN(c3ccccc3F)CC2)cc1OC	1
COc1ccc2c(c1)CCCN2C(=O)C1CCCN(S(=O)(=O)c2ccc(Cl)s2)C1 (centres undefined)	-4
COC(=O)[C@@]12CCCCC=C1N(CCc1ccc(Cl)cc1)C(=O)[C@H]2CC(=O)NCc1cccc(C(F)(F)F)c1	-2
O=S1(=O)c2c(cccc2N2CCC[C@H]2CO)O[C@H]2CCN1C2	-1
COC(=O)[C@]12C[C@H](CC(=O)NCCCN3CCCC3=O)C(=O)N(Cc3ccc(Cl)cc3Cl)C1=C[C@H](C1CCCC1)O[C@@H]2C	3
O=c1cc(N2CCN(c3ccnc4cc(Cl)ccc34)CC2)[nH]c(=O)n1C1CCCCC1	-1
CCOC(=O)c1ccc(CC(=O)c2ccc(O)c(O)c2O)o1	35*	TbREL1 conf=84*
COc1ccc(NC(=O)N(CCc2c(C)[nH]c3ccccc23)Cc2cccs2)cc1OC	2
COC(=O)C1=C(C)N(Cc2ccccc2C(F)(F)F)C(=NCc2ccc3c(c2)OCO3)NC1c1ccccc1 (centres undefined)	12*	TbREL1 conf=14*
COc1ccc(-c2nnc(SCC(=O)Nc3ccc(S(=O)(=O)Nc4cc(C)nc(C)n4)cc3)n2-c2ccc(OC)cc2)cc1	0
Cc1ccccc1CN1CCCCC(NC(=O)c2ccc(N(C)C)cc2)C1=O (centres undefined)	-4
CS(=O)(=O)Nc1ccc(C(=O)Nc2ccccc2C(=O)NCc2ccco2)cc1	4
CN(C)CCNC(=O)/C=C/c1cn(-c2ccccc2)nc1-c1cc2ccccc2oc1=O	12*	TbREL1 conf=4
CC(C)NC(=O)CCCn1cc([N+](=O)[O-])cn1	3
Cc1cc(N2CCOc3ccccc32)nc2ccccc12	8
CCOc1ccccc1CNCc1ccc(C(=O)O)cc1	1
CCc1cc(C(=O)NCC2CCCO2)sc1C (centres undefined)	0
COC(=O)[C@]12CCCCC=C1N(Cc1ccc(Cl)cc1Cl)C(=O)[C@H](CC(=O)N1CCC(c3ccccc3)CC1)C2	3
SMILES	TbREL1 primary	others
O=C(NCc1ccccc1)OCCN1CCN(Cc2ccccc2)CCC1=O	-3
Cc1cccc(CN(C)CCc2ccccn2)c1	2
COc1ccc(CNC(=O)CN(C)Cc2ccc(SC)cc2)cc1	-1
O=C(NCCc1c[nH]c2ccccc12)c1ccc2c(c1)ncn2C1CCCCC1	-3
Nc1cccc(S(=O)(=O)c2cccc(N)c2)c1	2
Cc1cccc(NCC(=O)N/N=C/c2cccc(Br)c2)c1	12*	TbREL1 conf=-1
O=C1C2C(C(=O)N1Cc1ccco1)C1C=CC2C12CC2 (centres undefined)	-2
CCc1ccccc1-c1cc(C(C)=O)c2n(c1=O)CCC2	2
O=C(Nc1ccc2c(c1)OCO2)N1CCC(c2nc3ccc(Cl)cc3[nH]2)CC1	-1
CCCC[C@H]1C2CC(OC(=O)Nc3ccc(C#N)cc3)C(C2)[C@H]2CCCCN21 (some centres undefined)	11*	TbREL1 conf=4
c1ccc(Cn2c(SCC3CCCCC3)nnc2-c2cccnc2)cc1	0
Nc1cc(S(=O)(=O)c2ccc(O)c(N)c2)ccc1O	-2
C[C@H]1[C@@H](OC(=O)NCc2ccco2)CC[C@@]23CCCN2C(=O)CCC[C@@H]13	2
CC(C)(C)Cc1c(C2CCCCC2)nc2ccc(Cl)cn12	5
O=C(NCCNC(=O)c1ccccn1)c1ccc(Cl)cc1	3
Cc1ccc(C)c(SCC(=O)NCC(c2ccco2)N2CCCCC2)c1 (centres undefined)	-6
COc1cccc(C2NC(=S)N(Cc3ccc(F)cc3)C(C)=C2C(C)=O)c1 (centres undefined)	-7
Cc1nc(S/C(=C\c2ccc(OCc3ccccc3Cl)cc2)C(=O)O)n[nH]1	0
CCn1c(SCC(=O)c2ccc(-c3ccccc3)cc2)nnc1-c1ccc(C(C)(C)C)cc1	6
COC(=O)c1ccc(Cn2cc([N+](=O)[O-])cn2)cc1	3
O=C(CSc1nnc(-c2ccco2)c(-c2ccco2)n1)c1ccccc1	12*	TbREL1 conf=13*
O=C(O)C1CCN(C(=O)CSc2nnc(-c3ccccc3)o2)CC1	6
O=C(NCC1CCCO1)C1C2C=CC3(CN(Cc4cccs4)C(=O)C13)O2 (centres undefined)	20*	TbREL1 conf=1
O=C(NCc1cccs1)O[C@H]1CC[C@@]23CCCN2C(=O)CCC[C@H]3C1	-5
C/C(C=NNC(=O)CSc1nc2ccccc2n1Cc1ccccc1Cl)=C\c1ccccc1	4
SMILES	TbREL1 primary	others
CCOc1cc(NC(=O)CCl)c(OCC)cc1NC(=O)CCl	12*	TbREL1 conf=6
COC(=O)C1=C(C)N(Cc2ccccc2C(F)(F)F)C(=NCc2ccc(C(F)(F)F)cc2)NC1c1cccc(F)c1 (centres undefined)	14*	TbREL1 conf=22*
O=C1/C(=C\c2ccco2)SC(=S)N1c1ccccc1	9
CCN(CC)S(=O)(=O)c1ccc(C(C)NCC(=O)Nc2ccccc2C(=O)NC2CC2)cc1 (centres undefined)	1
CCC(C)n1c(NC(=O)c2ccccc2)c(C#N)c2nc3ccccc3nc21 (centres undefined)	12*
COC(=O)C1=C(C)N(Cc2ccc(Cl)cc2)C(=S)NC1c1ccccc1 (centres undefined)	1
COC(=O)C1=C(C)N(Cc2ccccc2)C(=NCCc2c[nH]c3ccccc23)N[C@H]1c1cccc(F)c1	4
CS(=O)(=O)N1c2ccccc2C[C@H]1Cc1cc2ccccc2o1	12*	TbREL1 conf=-1
CC(=O)c1ccc(NC(=O)CSc2ccc(-c3ccco3)nn2)cc1	-2
CC(=O)Oc1cc(C(=O)OCC(=O)NC23CC4CC(CC(C4)C2)C3)cc(OC(C)=O)c1OC(C)=O	12*
O=C(Nc1ccncc1)C1CCCN(S(=O)(=O)c2cccc3cccnc23)C1 (centres undefined)	-4
Clc1cccc(CNc2nc(-c3ccccn3)nnc2-c2ccccc2)c1	-3
COC(=O)C1=C(C)N(Cc2ccc(Cl)cc2)C(=S)NC1c1cccc(OC)c1 (centres undefined)	-7
COC(=O)C1=C(C)N(C)C(=NCc2ccccc2C(F)(F)F)NC1c1ccc(Cl)cc1 (centres undefined)	13*	TbREL1 conf=7
C=CCNC(=O)CN(C(=O)Cc1ccc(Cl)cc1)c1cccc(Br)c1	-1
CN(C)S(=O)(=O)c1ccc(NC(=O)CN2C(=O)NC(Cc3ccccc3)C2=O)cc1 (centres undefined)	1
COCC(=O)N(C)C[C@@H]1Oc2cc(-c3ccc(F)cc3)ccc2S(=O)(=O)N([C@H](C)CO)C[C@H]1C	3
O=C(C[n+]1ccc2ccccc2c1)c1ccccc1	1
CCOC(=O)c1csc(NC(=O)C2CCCN(S(=O)(=O)c3ccc([N+](=O)[O-])cc3)C2)n1 (centres undefined)	1
O=C1CSc2ccc(C(=O)N3CCCC(C(=O)N4CCN(c5ccc(F)cc5)CC4)C3)cc2N1 (centres undefined)	2
Clc1cc(Cl)cc(CNC2CCC23CCC(c2ccccc2)CC3)c1 (centres undefined)	1
CCOc1ccc(-n2c(SCC(=O)Nc3cc4oc5ccccc5c4cc3OC)nnc2-c2cccc(Cl)c2)cc1	1
